{"source": "PubChem BioAssay AID1053", "about": "(University of Pittsburgh Molecular Library Screening Center, 2008)", "note": "Values joined by “and” are separate entries in the source; they are usually repeats but may differ in a detail not shown here. Identical values can stand only once. Values without a mark were called inactive. Active and inactive are the calls of the source. No rule for the calls is given here.", "data": [{"biological_target": "Serine/threonine-protein kinase PLK1 (Homo sapiens) (UniProt P53350)", "sequence (P53350 whole entry, looked up, the tested form may be a part)": "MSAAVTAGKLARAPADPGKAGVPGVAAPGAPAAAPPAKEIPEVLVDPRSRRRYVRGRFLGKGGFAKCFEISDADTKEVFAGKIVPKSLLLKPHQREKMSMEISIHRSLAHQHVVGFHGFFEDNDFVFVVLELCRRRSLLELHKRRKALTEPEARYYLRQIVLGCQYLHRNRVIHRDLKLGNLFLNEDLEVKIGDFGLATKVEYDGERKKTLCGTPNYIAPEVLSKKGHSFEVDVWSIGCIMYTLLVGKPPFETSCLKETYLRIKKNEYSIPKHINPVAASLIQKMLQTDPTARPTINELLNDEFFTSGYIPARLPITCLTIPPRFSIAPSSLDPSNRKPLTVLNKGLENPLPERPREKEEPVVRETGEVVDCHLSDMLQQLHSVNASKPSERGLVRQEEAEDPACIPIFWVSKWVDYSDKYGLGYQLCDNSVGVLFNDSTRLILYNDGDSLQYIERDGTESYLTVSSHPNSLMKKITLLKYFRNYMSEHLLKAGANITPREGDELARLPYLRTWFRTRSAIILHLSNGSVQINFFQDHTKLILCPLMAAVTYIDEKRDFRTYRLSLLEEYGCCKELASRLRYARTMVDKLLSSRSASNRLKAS", "assay": "Plk1 polo box domain binding inhibitors, SAR follow-up, biochemical, fluorescence polarization, purchased analogs (AID 1053)", "settings": "Plk1 PBD fluorescence polarization peptide binding; at 20 µM; hits give high values", "values": [{"smiles": "CC(=O)N(/N=C1\\Sc2ccccc2C1=O)c1ccccc1Cl", "inhibition": "-48.1%"}, {"smiles": "CC(=O)N(/C=C1\\Sc2ccccc2C1=O)c1cccc(C)c1", "inhibition": "-111%"}, {"smiles": "CCOC(=O)c1ccc(NC(=O)c2ccc(Cl)c(Cl)c2)cc1", "inhibition": "6.96%"}, {"smiles": "COc1cc(C=C2C(=O)NC(=O)NC2=O)ccc1OCc1ccc(Cl)cc1Cl", "inhibition": "-58.1%"}, {"smiles": "CC(OC(=O)c1ccc(NC(=O)c2ccc(Br)cc2)cc1)C(=O)c1ccccc1", "note": "(configuration not stated)", "inhibition": "0.95%"}, {"smiles": "O=C(COC(=O)c1ccc(NC(=O)c2ccc([N+](=O)[O-])cc2)cc1)c1ccccc1", "inhibition": "61.8% (active)"}, {"smiles": "Cc1ccccc1-c1nnc2[nH]c(=O)n(C)c(=O)c2n1", "inhibition": "-8.49% and -8.27%"}, {"smiles": "CCOC(=O)c1ccc(NC(=O)c2ccc3snnc3c2)cc1", "inhibition": "-21.6% and -22.3%"}, {"smiles": "CC(=O)N(CN1C(=O)c2cc(Cl)c(Cl)cc2C1=O)c1ccc(C)c(Cl)c1", "inhibition": "-45.5%"}, {"smiles": "CCCCCCC(=O)N(CN1C(=O)c2ccccc2C1=O)c1ccc(OCc2ccccc2)cc1", "inhibition": "-7.37%"}, {"smiles": "CCOC(=O)c1ccc(N=Cc2c(O)n(Cc3cccs3)c(=O)[nH]c2=O)cc1", "inhibition": "-25.6%"}, {"smiles": "Cn1c(=O)[nH]c2nnc(-c3ccc([N+](=O)[O-])cc3)nc2c1=O", "inhibition": "-49.9%"}, {"smiles": "Cn1nc(-c2ccc(C(F)(F)F)cc2)nc2c(=O)n(C)c(=O)nc1-2", "inhibition": "13.6% and 30.2%"}, {"smiles": "Cn1c(=O)c2nc(-c3ccccc3)c(=O)n(C)c2n(C)c1=O", "inhibition": "-37.8%"}, {"smiles": "CCOC(=O)c1ccc(NC(=O)C2Cc3ccccc3C(=O)O2)cc1", "note": "(configuration not stated)", "inhibition": "-59.4%"}, {"smiles": "CC(=O)N(CN1C(=O)c2ccccc2C1=O)c1ccc(Cl)c(Cl)c1", "inhibition": "-88.3%"}, {"smiles": "Cn1c(=O)[nH]c(=O)c2nc(-c3ccccc3)c(-c3ccccc3)nc21", "inhibition": "-33.3%"}, {"smiles": "CCOC(=O)c1ccc(NC(=O)C2CCC(C(C)(C)C)CC2)cc1", "note": "(configuration not stated)", "inhibition": "8.43%"}, {"smiles": "CCOC(=O)c1ccc(NC(=O)C2OCCc3ccccc32)cc1", "note": "(configuration not stated)", "inhibition": "-101%"}, {"smiles": "CC(=O)N(/N=C1\\Sc2ccccc2C1=O)c1ccccc1C", "inhibition": "17.5%"}, {"smiles": "Cn1nc(-c2ccc(F)cc2)nc2c(=O)n(C)c(=O)nc1-2", "inhibition": "3.86%"}, {"smiles": "CC(=O)N(/C=C1\\Sc2ccccc2C1=O)c1ccc(C)cc1", "inhibition": "-201% and -215% and -234%"}]}]}
